Results reported in PubChem BioAssay AID651593 (National Center for Advancing Translational Sciences (NCATS), 2012).
The whole screen tested about 1,100 compounds, of which about 860 (78%) were called active. About 19% were inconclusive and are not listed. The set was probably picked from earlier hits. The list shows a part of the results. Values without a mark were called inactive. Calls follow the shape of the dose curve; as a rule, active = well fitted activation curve with a large enough effect; inconclusive = small, poorly fitted or top-dose-only effect; inactive = flat fitted curve, though single readings scatter.

test: qHTS of Nrf2 Activators: Hit Validation in Primary Assay; details: Nrf2/ARE reporter cell assay; Potency: activation; series mostly up to 46.1 µM; activation: at the top concentration; also: nearly all actives have a fitted effect of over 70% in size; as to activation: 0% is about no effect
How it was run: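 AREc32 cells stably carrying an ARE-driven firefly luciferase, plated overnight, then exposed 24 h at 37 °C to compounds at several concentrations. ARE activation read as luminescence with Steady-Glo after 30 min at room temperature.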
Potency is read from the fitted curve at half-maximal effect.

| SMILES | Potency | activation |
| --- | --- | --- |
| Brc1cc(Cc2nnc(-c3ccccc3)o2)c(Br)s1 | 8.2 µM (active) | – |
| c1coc(-c2ccnc3nc(-n4cccc4)nn23)c1 | 4.11 µM (active) | – |
| COc1cccc(C(=O)Nc2cc(Cl)c(O)c(Cl)c2)c1 | 5.17 µM (active) | – |
| Cc1noc(C(=O)Nc2cc(Cl)ccc2O)c1Cl | 2.91 µM (active) | – |
| O=C(Nc1ccccc1O)c1cccc(NC(=O)c2ccco2)c1 | 4.11 µM (active) | – |
| COCCN(C(=O)c1ccco1)c1nc(-c2ccccc2)cs1 | 20.6 µM (active) | – |
| Cc1ccc2[nH]c(=O)c3cc(C(=O)N(C)Cc4ccco4)sc3c2c1 | 11.6 µM (active) | – |
| C#CCOc1ccc(/C=C2\SC(=S)N(Cc3cccnc3)C2=O)cc1 | 4.61 µM (active) | – |
| CC(=O)Nc1cc2oc3ccccc3c2cc1[N+](=O)[O-] | 2.59 µM (active) | – |
| COC(=O)c1sc(NC(=O)c2ccco2)nc1C | 10.3 µM (active) | – |
| CC1(C)C(=O)OC(/C=C/c2cccc([N+](=O)[O-])c2)C(C)(C)C1=O (centres undefined) | 1.03 µM (active) | – |
| O=[N+]([O-])c1ccc(NN=Cc2ccco2)nc1 | 0.731 µM (active) | – |
| Cc1cc(C)c(-n2c(SCCS(=O)(=O)c3ccc(F)cc3)n[nH]c2=O)c(C)c1 | 20.6 µM (active) | – |
| CCn1c(/C=C/c2ccccc2F)nc2ccccc2c1=O | 2.31 µM (active) | – |
| c1coc(-c2cnc3ccccc3n2)c1 | 5.17 µM (active) | – |
| Brc1ccc(C2=CC(c3ccco3)n3nnnc3N2)cc1 (centres undefined) | 9.2 µM (active) | – |
| CCc1nc(Nc2cccc(F)c2)c2oc3ccccc3c2n1 | 2.91 µM (active) | – |
| O=C(Nc1ccccc1[N+](=O)[O-])C1COc2ccccc2O1 (centres undefined) | 4.61 µM (active) | – |
| O=c1oc(CCCO)cc2ccc(C#Cc3ccsc3)cc12 | 2.31 µM (active) | – |
| O=C(CSc1ccc(-c2ccco2)nn1)N1CCCCC1 | 1.84 µM (active) | – |
| Cc1ccc2cccc(NC(=S)NC(=O)c3ccccc3)c2n1 | 4.61 µM (active) | – |
| O=c1oc2ccccc2cc1-c1nc(-c2cccs2)cs1 | 3.66 µM (active) | – |
| CC(=O)N1CCc2c(sc(NC(=O)CCS(=O)(=O)c3ccccc3)c2C#N)C1 | 18.4 µM (active) | – |
| NC(=O)c1nc(Nc2ccccc2)sc1NC(=O)c1c(F)cccc1F | 2.59 µM (active) | – |
| COc1ccccc1Cc1c(-c2ccco2)nc2ccc(Cl)cn12 | 16.4 µM (active) | – |
| Nc1c(C(=O)c2ccc(Br)s2)oc2ccccc12 | 5.17 µM (active) | – |

| SMILES | Potency | activation |
| --- | --- | --- |
| Cn1c(=O)c2nc(NCc3ccccc3)sc2n(C)c1=O | 1.46 µM (active) | – |
| CC1CCN(CC2C(=O)O[C@@H]3C[C@@]4(C)CCC[C@H](C)C4=C[C@H]23)CC(C)(C)C1 (some centres undefined) | 5.8 µM (active) | – |
| O=C(O)c1ccc(-n2ncc(Cl)c(Cl)c2=O)cc1 | 2.91 µM (active) | – |
| CCOC(=O)c1ccccc1N/C=C/C(=O)c1ccccc1 | 3.26 µM (active) | – |
| COc1ccc(NC(=O)c2cc(-c3ccco3)on2)c(OC)c1 | 2.31 µM (active) | – |
| CCOC(=O)c1ccccc1N/C=C/C(=O)c1cccs1 | 2.31 µM (active) | – |
| CCOc1c(Br)cc(C(N)=O)cc1OCc1ccccc1 | – | 20.2% |
| Clc1cccc(Cl)c1/C=N\Nc1nccs1 | 9.2 µM (active) | – |
| O=C(Nc1ccccc1C(=O)NCCc1ccccc1)c1ccco1 | 2.06 µM (active) | – |
| Brc1ccc(-c2nnc(-c3cccnc3)c3conc23)cc1 | 0.517 µM (active) | – |
| O=[N+]([O-])c1cncc([N+](=O)[O-])c1Nc1cccc(O)c1 | 14.6 µM (active) | – |
| CS/C(=C\C(=O)c1ccco1)Nc1ccccc1Cl | 4.61 µM (active) | – |
| C/C(=N\Nc1ccccn1)c1cccs1 | 14.6 µM (active) | – |
| CC(C)c1ccc(NC(=O)c2cc(Br)ccc2Br)cc1 | 5.8 µM (active) | – |
| C/C(=N\NC(=S)Nc1cccc(C)c1)c1ccco1 | 2.31 µM (active) | – |
| O=C(Nc1cc(Br)ccc1O)c1cnn2c(C(F)F)cc(C3CC3)nc12 | 3.26 µM (active) | – |
| CS(=O)(=O)c1nc(S(=O)(=O)c2ccc(Cl)cc2)c(N2CCC3(CC2)OCCO3)s1 | 9.2 µM (active) | – |
| O=[N+]([O-])c1ccc(Cl)c(/C=N/n2c(-c3ccncc3)n[nH]c2=S)c1 | 11.6 µM (active) | – |
| CN(C)c1oc(/C=C/c2ccccc2)nc1C#N | 3.26 µM (active) | – |
| O=C(COCc1cc(-c2cccs2)on1)Nc1cc(Cl)ccc1O | 2.31 µM (active) | – |
| O=[N+]([O-])c1ccc(/C=C/c2ccc3cccc([N+](=O)[O-])c3n2)cc1 | 0.731 µM (active) | – |
| O=C(/C=C/c1ccco1)Nc1ccccc1N1CCCCC1 | 1.16 µM (active) | – |
| CNS(=O)(=O)c1ccc2nc(NC(=O)/C=C/c3ccco3)sc2c1 | 1.84 µM (active) | – |
| CCn1nc(C)c(Br)c1-c1nc(-c2cccc(C)c2)no1 | 8.2 µM (active) | – |
| Brc1ccc(-c2csc(N/N=C/c3ccco3)n2)cc1 | 2.91 µM (active) | – |
| COc1cccc(NC(=O)c2nc(SC)ncc2Cl)c1 | 2.91 µM (active) | – |

| SMILES | Potency | activation |
| --- | --- | --- |
| S=c1[nH]nc(COc2ccccc2)n1/N=C/C(Cl)=C/c1ccccc1 | 4.61 µM (active) | – |
| c1ccc(-c2noc(-c3cccnc3)n2)cc1 | 2.59 µM (active) | – |
| O=C(Nc1ncnc2sc3c(c12)CCC3)c1ccco1 | 0.291 µM (active) | – |
| O=[N+]([O-])c1cccc(/C=C/c2ccccn2)c1 | 4.61 µM (active) | – |
| O=[N+]([O-])c1cnccc1-n1nnc2ccccc21 | 18.4 µM (active) | – |
| CCN(CC)CCNC(=O)C(Cl)=C1C(Cl)=C(Cl)C(Cl)=C1Cl | 3.66 µM (active) | – |
| [O-][n+]1onc2c3cc(-c4ccccc4)nnc3ccc21 | 8.2 µM (active) | – |
| Clc1ccc2nc(-c3ccco3)c(Cc3ccccc3)n2c1 | 23.1 µM (active) | – |
| COc1ccccc1NC(=O)/C=C\c1ccco1 | 1.84 µM (active) | – |
| O=c1[nH]c(O)c(/C=C2\C=Nc3ccccc32)[nH]1 | 14.6 µM (active) | – |
| CN1CCN(c2sc(S(C)(=O)=O)nc2S(=O)(=O)c2ccc(Cl)cc2)CC1 | 8.2 µM (active) | – |
| Cc1nc([N+](=O)[O-])c(Br)n1Cc1ccccc1 | 20.6 µM (active) | – |
| Cc1ccc(N=C2NC(=O)/C(=C/C=C/c3ccco3)S2)cc1 | 2.06 µM (active) | – |
| COc1ccccc1C(=O)COC(=O)c1cccs1 | 6.51 µM (active) | – |
| Cc1cc(C)n2nc(-c3ccc(F)cc3)cc2n1 | 20.6 µM (active) | – |
| Cc1ccc(S(=O)(=O)c2cc3ccccc3oc2=O)cc1 | 8.2 µM (active) | – |
| NC(=O)c1c(NC(=O)c2ccco2)sc2c1CCC2 | 2.59 µM (active) | – |
| NC(=O)c1oc2ccccc2c1NC(=O)c1ccco1 | 2.31 µM (active) | – |
| Clc1ccccc1NN=Cc1ccccn1 | 5.8 µM (active) | – |
| Clc1ccc(C=Cc2ccccn2)cc1 | 5.17 µM (active) | – |
| Cc1cc(NC(=O)Nc2cc(Cl)sc2Cl)no1 | 4.11 µM (active) | – |
| O=C(Nc1cccc2nsnc12)c1cccs1 | 2.91 µM (active) | – |
| Cc1ccc(S(=O)(=O)c2nc(S(C)(=O)=O)sc2N2CCOCC2)cc1 | 8.2 µM (active) | – |
| O=C(Nc1ccccn1)Nc1ccccc1Cl | 9.2 µM (active) | – |
| COC(=O)c1sccc1NC(=O)Nc1ccc(Cl)c(Cl)c1 | 14.6 µM (active) | – |
| S=c1[nH]nc(-c2ccco2)n1/N=C/C(Cl)=C/c1ccccc1 | 23.1 µM (active) | – |

| SMILES | Potency | activation |
| --- | --- | --- |
| COc1ccc(OC)c2sc(NC(=O)CCS(=O)(=O)c3ccccc3)nc12 | 3.26 µM (active) | – |
| O=C(Nc1cccc2ncccc12)c1ccc(Cl)cc1 | 2.59 µM (active) | – |
| O=C(/C=C/c1ccccc1)Nc1nc(-c2cccs2)ns1 | 2.59 µM (active) | – |
| C/C(=N\Nc1ccc2nncn2n1)c1ccc(Cl)s1 | 3.66 µM (active) | – |
| COc1nc2ccc(C)cc2cc1-c1noc(-c2ccccc2)n1 | 2.59 µM (active) | – |
| CC(=O)Nc1ccc(S(=O)(=O)c2ccnc3cc(Cl)ccc23)cc1 | 14.6 µM (active) | – |
| CCN=c1scc(C)n1/N=C/c1ccsc1 | 7.31 µM (active) | – |
| COc1ccc(OC)c(/C=C(\C#N)c2nc(-c3ccc(F)cc3)cs2)c1 | 2.59 µM (active) | – |
| Cn1c(NCC2CCCCC2)nc2cc(-c3ccsc3)sc2c1=O | 2.31 µM (active) | – |
| O=C(Nc1ccccn1)c1ccc(Cl)c([N+](=O)[O-])c1 | 18.4 µM (active) | – |
| Cc1cc(NC(=O)C2CCCC2)nc2c1c(=O)oc1ccccc12 | 2.31 µM (active) | – |
| CCC/C(=N\NC(=O)c1ccco1)c1ccc(Cl)s1 | 5.17 µM (active) | – |
| O=C(Nc1ccccc1F)c1ccc(-c2cccc([N+](=O)[O-])c2)o1 | 2.31 µM (active) | – |
| CC(=O)c1sc2nc(-c3cccs3)cc(C(F)(F)F)c2c1N | 2.59 µM (active) | – |
| O=C(O)CCCCCN1C(=O)/C(=C\c2ccncc2)SC1=S | 2.91 µM (active) | – |
| O=C(Nc1ccccn1)Nc1ccccc1[N+](=O)[O-] | 4.11 µM (active) | – |
| Cc1cccc2c(=O)n(C(=O)c3ccccc3)c(N)nc12 | 1.03 µM (active) | – |
| S=c1[nH]nc(-c2ccco2)n1/N=C/c1cccc(Cl)c1Cl | 10.3 µM (active) | – |
| COc1ccc([C@H]2Cc3cccc(O)c3C(=O)O2)cc1O | – | 4.39% |
| O=C(Nc1nccs1)c1cc(-c2ccco2)nc2ccccc12 | 8.2 µM (active) | – |
| Cc1c(CN(C)C)c2c(n1C)C(=O)c1ccc(Br)cc1-2 | 5.17 µM (active) | – |
| Clc1ccc2c(NCc3ccccn3)ncnc2c1 | 4.61 µM (active) | – |
| CCc1c(C)sc(NC(=O)c2ccco2)c1C#N | 7.31 µM (active) | – |
| Cc1cc(O)cc2c1C(=O)/C(=C/c1ccco1)O2 | 1.84 µM (active) | – |
| CC(C)=NNc1cnnc2ccc([N+](=O)[O-])cc12 | 18.4 µM (active) | – |
| O=C(Nc1ccccc1)c1cc([N+](=O)[O-])ccc1Cl | 1.46 µM (active) | – |
